{
  "source": "PubChem BioAssay",
  "note": "A number with no mark means an inactive call. No rule for the calls is given here.",
  "data": [
    {"tested_on": "Aerobactin synthetase IucA (Klebsiella pneumoniae, hypervirulent)", "assay": "IucA enzyme inhibition, biochemical, LOPAC library, absorbance readout (AID 1346212);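 also: 100% = no compound wells and 0% = no enzyme wells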", "settings": "IucA enzyme assay, absorbance (OD) readout; stronger effect = lower value;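 tested at 8 µM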", "units": {"remaining activity": "%"}, "values": [
      {"smiles": "O=C(c1ccc2c(c1)OCCO2)N1CCCCC1", "remaining activity": 87.4},
      {"smiles": "CCCCCCCCCCCCCCCC(=O)OC(CC(=O)O)C[N+](C)(C)C", "note": "(centres undefined)", "remaining activity": 116},
      {"smiles": "C/C=C1\\C(=O)C[C@H]2[C@@H]3CCC4=CC(=O)CC[C@]4(C)[C@H]3CC[C@]12C", "remaining activity": 101},
      {"smiles": "O=C1NC(=O)C(c2ccccc2[N+](=O)[O-])=C1Nc1ccc(O)c(Cl)c1", "remaining activity": 95},
      {"smiles": "NC(=O)c1ccc2[nH]ccc2c1", "remaining activity": 89.8},
      {"smiles": "CCOC(=O)c1ncn2c1CN(C)C(=O)c1cc(F)ccc1-2", "remaining activity": 100},
      {"smiles": "CNCCC(Oc1ccccc1OC)c1ccccc1", "note": "(centres undefined)", "remaining activity": 104},
      {"smiles": "CCCCCCCCCCCCCCCCCC(=O)NCC(COP(=O)([O-])OCC[N+](C)(C)C)OCC", "note": "(centres undefined)", "remaining activity": 97.5},
      {"smiles": "CC#CCOC(=O)c1c(C)nc2sc3c(c2c1N)CCC(O)C3", "note": "(centres undefined)", "remaining activity": 113},
      {"smiles": "CC(C(=O)O)c1ccc(CC2CCCC2=O)cc1", "note": "(centres undefined)", "remaining activity": 120},
      {"smiles": "Nc1nc(OCc2ccccc2)c2[nH]cnc2n1", "remaining activity": 103},
      {"smiles": "C#CC(N)CCC(=O)O", "note": "(centres undefined)", "remaining activity": 122},
      {"smiles": "CC(=O)/C(C)=N/O", "remaining activity": 106},
      {"smiles": "CCCn1c(=O)c2[nH]c(-c3ccc(OCC(=O)Nc4ccc(C#N)cc4)cc3)nc2n(CCC)c1=O", "remaining activity": 109},
      {"smiles": "Nc1ncnc2c1nc(Sc1ccc(Cl)cc1)n2C1OC2COP(=O)(O)O[C@@H]2[C@@H]1O", "note": "(some centres undefined)", "remaining activity": 108},
      {"smiles": "OCCN1CCN(CC/C=C2/c3ccccc3Sc3ccc(C(F)(F)F)cc32)CC1", "remaining activity": 105},
      {"smiles": "COC1=C(OC)C(=O)c2ccccc2C1=O", "remaining activity": 109},
      {"smiles": "N#C/C(=C\\c1ccc(O)c(O)c1)C(=O)NCCCc1ccccc1", "remaining activity": 103},
      {"smiles": "CN(C)CCCCSC(=N)N", "remaining activity": 84.5},
      {"smiles": "COCC(=O)O[C@]1(CCN(C)CCCc2nc3ccccc3[nH]2)CCc2cc(F)ccc2[C@@H]1C(C)C", "remaining activity": 128},
      {"smiles": "O=c1[nH]c(=O)n([C@H]2C[C@H](O)[C@@H](CO)O2)cc1Br", "remaining activity": 96.4},
      {"smiles": "O=C(O)CCC/C=C\\C[C@@H]1[C@@H](/C=C/[C@H](O)C2Cc3ccccc3C2)[C@@H](F)C[C@@H]1O", "remaining activity": 97.7},
      {"smiles": "COC(=O)[C@@H]1[C@H]2C[C@H]3c4[nH]c5ccccc5c4CCN3C[C@@H]2CC[C@@H]1O", "remaining activity": 124},
      {"smiles": "Nc1nc2c(ncn2COC(CO)CO)c(=O)[nH]1", "remaining activity": 111},
      {"smiles": "O=S(=O)(c1cccc2c(Cl)cccc12)N1CCCNCC1", "remaining activity": 110},
      {"smiles": "CCNC(=O)N1CCN(CCCC(c2ccc(F)cc2)c2ccc(F)cc2)CC1", "remaining activity": 112},
      {"smiles": "Nc1ncnc2n[nH]c(Nc3ccc(F)cc3)c12", "remaining activity": 101},
      {"smiles": "CN(C)c1nc(N)c(C(=O)N=C(N)N)nc1Cl", "remaining activity": 119},
      {"smiles": "Nc1ncnc2c1ncn2C1CCCO1", "note": "(centres undefined)", "remaining activity": 75.8},
      {"smiles": "CC[C@H](CO)Nc1nc(NCc2ccccc2)c2ncn(C(C)C)c2n1", "remaining activity": 123},
      {"smiles": "CC[n+]1c(/C=C/C=C2/N(C)c3ccccc3C2(C)C)sc2ccccc21", "remaining activity": 93.2},
      {"smiles": "OC[C@H]1O[C@@H](n2cnc3c(N[C@H]4CCC[C@@H]4O)ncnc32)[C@H](O)[C@@H]1O", "remaining activity": 123},
      {"smiles": "CC(=O)N[C@@H](Cc1c[nH]c2ccccc12)C(=O)OCc1cc(C(F)(F)F)cc(C(F)(F)F)c1", "remaining activity": 117},
      {"smiles": "OC[C@H]1O[C@@H](n2cnc3c(NCCc4ccccc4)ncnc32)[C@H](O)[C@@H]1O", "remaining activity": 92.7},
      {"smiles": "CN1CC[C@]2(CCN3CCc4c(oc5ccccc45)[C@@H]3C2)N(C)C1=O", "remaining activity": 109},
      {"smiles": "O=C(O)C1=CCNCC1", "remaining activity": 95.2},
      {"smiles": "Cc1cc(Cn2cnc3c2C[C@@H](C(=O)O)N(C(=O)C(c2ccccc2)c2ccccc2)C3)ccc1N", "remaining activity": 112},
      {"smiles": "COc1ccccc1N1CCN(CCN2C(=O)CC3(CCCC3)CC2=O)CC1", "remaining activity": 117},
      {"smiles": "NC(=S)c1ccc[n+]([C@@H]2O[C@@H](COP(=O)([O-])OP(=O)(O)OC[C@H]3O[C@@H](n4cnc5c(N)ncnc54)C(OP(=O)(O)O)[C@H]3O)C(O)C2O)c1", "note": "(some centres undefined)", "remaining activity": 97.1}
    ]}
  ]
}
